About 83,000 compounds went through this panel and 20% of them were active in at least one assay; those are over-represented in the sample as a whole.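 Values shown are percent growth following 48 h exposure of cells in 96-well plates to a single concentration of compound; below 10 was considered active.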 Unmarked numbers belong to inactive results. Calls of active or inactive are those of the source.
What was measured:
Test in all cases: NCI-60 one-dose screen, 48 h (100 = growth as untreated, 0 = no growth, -100 = all killed)
Conditions in all cases: 10 µM unless noted
[1] = system: NCI-H23 lung
[2] = system: NCI-H226 lung
[3] = system: NCI-H322M lung
[4] = system: HOP-62 NSCLC
[5] = system: NCI-H460 lung
[6] = system: HOP-92 NSCLC
[7] = system: NCI-H522 lung
[8] = system: A549/ATCC NSCLC
[9] = system: 786-0 renal
[10] = system: COLO 205 colon

SMILES | growth [1] | growth [2] | growth [3] | growth [4] | growth [5] | growth [6] | growth [7] | growth [8] | growth [9] | growth [10]
Cc1nc2cccc(NCc3ccc(C(=O)NO)cc3)c2c(=O)n1-c1ccccc1 | -16.8% (active) | 67.2% | 66.8% | 43.9% | 29.3% | 15.3% | -2.46% (active) | 34.1% | 54.5% | -37.9% (active)
Cn1cc(-c2nc(-c3c[nH]c4c(Cl)nccc34)cs2)c2ccccc21 | 98.6% | 103% | 99.4% | 92.5% | 95.5% | 80.4% | 85.5% | 66.7% | 87.4% | 102%
O=C(Nc1ncc(Cc2ccc(Cl)cc2)s1)c1ccc2c(c1)OCCO2 | 37% | 23.5% | 46.8% | 26.8% | 8% (active) | 60.6% | 2.46% (active) | 18% | 38.7% | -13.7% (active)
O=C1/C(=C/c2ccc(Br)cc2)COc2ccc(O)cc21 | 101% | 95.5% | 95.6% | 99% | 102% | 99.9% | 15.8% | 91.1% | 76.4% | 86.8%
CN1CCN(CC(=O)N(C)c2ccc(N=C(c3ccccc3)c3c(O)[nH]c4ccc([N+](=O)[O-])cc34)cc2)CC1 | 80.4% | 61.9% | 82.4% | 85.1% | 54.5% | 87.9% | 86.8% | 46.7% | 44.3% | 28.6%
CC/C(=C(/c1ccc(Cl)cc1)c1ccc(OCCCN(C)C)cc1)c1ccc(OC)cc1 | 78.6% | 104% | 67.5% | 99.1% | 5.32% (active) | 49.8% | 87.3% | 49.8% | 57.9% | -65.3% (active)
C=C(C)[C@@H]1CCC[C@]2(C(=O)OC)CC[C@]3(C)[C@@H](CC[C@@H]4[C@@]5(C)CCCNC(C)(C)[C@@H]5CC[C@]43C)[C@@H]12 | 96% | 84.4% | 79.6% | 85.5% | 94.4% | 70.7% | 91.8% | 91.9% | 90.1% | 76.1%
CC(C)(C)CC(C)(C)Nc1c(-c2c(O)c3ccccc3oc2=O)nc2sccn12 | 97.9% | 88.9% | 86.7% | 85% | 111% | 107% | 83% | 90.8% | 109% | 102%
O=C(NCCN1CCOCC1)c1cncnc1Nc1ccc2c(ccn2Cc2ccccn2)c1 | 102% | 95.2% | 105% | 102% | 103% | 93.8% | 83.7% | 101% | 98.5% | 95.6%
N=C(N)c1ccc(-c2ccc(-c3ccc(Cl)cc3Cl)s2)nc1 | 85.2% | 91.7% | 60.9% | 90.7% | -60.1% (active) | 84.2% | 29% | 33.1% | 85.4% | -27.1% (active)
COc1cccc2cc(N(C)c3ncnc4ccccc34)ccc12 | 15.5% | 46.2% | 48% | 23.3% | 4.58% (active) | 28.1% | -9.69% (active) | 13.5% | 29.5% | -13.8% (active)
CC1(C)CCC[C@]23C(=O)O[C@](O)(C(=O)C4=C[C@@](C)(/C=C/CCCc5ccc6ccc7cccc8ccc5c6c78)CC[C@@]42O)[C@@H]13 | -60.6% (active) | -69.5% (active) | -98.6% (active) | -66.1% (active) | -74.5% (active) | -83.9% (active) | -62.6% (active) | -70.5% (active) | -79.3% (active) | -72.4% (active)
COc1ccc(N2C(=O)/C(=C/C(Cl)=C/c3ccc([N+](=O)[O-])cc3)SC2=S)cc1 | -1.85% (active) | -31% (active) | 31.2% | -9.71% (active) | 0.356% (active) | -33.8% (active) | -42.5% (active) | -0.282% (active) | -77.7% (active) | -36% (active)
CC(=O)c1c(/C=C/c2ccc(C)cc2)c2ccccc2[nH]c1=O | 86.5% | 63% | 91.2% | 89.4% | 91.3% | 73.1% | 84.6% | 85.4% | 97.8% | 105%
COc1cc(C(=O)n2nc(NCCCc3ccccc3)c3cc(N)ccc32)cc(OC)c1OC | 92.8% | 89.7% | 106% | 93.5% | 102% | 88.9% | 74.6% | 93.3% | 96.1% | 113%
COc1cccc(CNc2nnc(C)c(C)n2)c1O | 96.5% | 89.1% | 108% | 95.6% | 102% | 81.2% | 90.7% | 93.7% | 104% | 109%
O=C(N/N=C/c1ccccc1Cl)c1ccccc1Nc1ccnc(C(F)(F)F)c1 | 16% | 3.35% (active) | 6.53% (active) | 1.91% (active) | 3.5% (active) | -17.1% (active) | -20.5% (active) | 7.28% (active) | -30.4% (active) | -38% (active)
CCN1C(=O)N(CC)C2C1NN=c1s/c(=C\c3ccc([N+](=O)[O-])cc3)c(=O)n12 (stereo not given) | 47% | 66.8% | 54.6% | 42.6% | 8.23% (active) | 79.2% | -0.229% (active) | 30.4% | 44.1% | 13.3%
COc1ccc(NC(=O)c2ccc(Cl)cc2Cl)cc1 | 85.3% | 105% | 103% | 107% | 97.8% | 104% | 97.1% | 96.5% | 93% | 101%
O=C1/C(=C/c2ccccc2)COc2ccc(O)cc21 | 97.2% | 104% | 99.3% | 104% | 103% | 93.7% | 73.5% | 90.5% | 86.9% | 93.2%
O=C1Nc2ccccc2/C1=C/c1cccn1CCCCCCn1c2ccccc2c(=O)c2ccccc21 | 73.6% | 72.7% | 97.9% | 63.2% | 90.7% | 56.4% | 66% | 87.9% | 103% | 50.5%
COC(=O)[C@@H](Cc1c[nH]c2ccccc12)NC[C@@H](O)CN1C(=O)/C(=C\c2cc(OC)c(OC)c(OC)c2)c2ccccc21 | 76.6% | 58.5% | 84.8% | 64.8% | 68.2% | 68% | 67.4% | 67.2% | 77.6% | 73.8%
C=C1/C(=C\C=C2/CCC[C@]3(C)[C@@H]([C@H](C)CCCC(C)(C)O)CC[C@@H]23)C[C@@H](OC(=O)CBr)C[C@@H]1O | 37.7% | 45.2% | 94% | 83.8% | 92.1% | -67.5% (active) | -68.8% (active) | 66% | 6.95% (active) | 19.4%
CCOC(=O)c1c(C)nc2c(c1N)C(=O)C(=O)N2CCc1ccc(OC)c(OC)c1 | 67% | 74% | 109% | 58.9% | 88.2% | 81.8% | 31.9% | 66% | 82.9% | 99.3%
COc1ccc(/C=C\c2cc(OC)c(OC)c(OC)c2)cc1OCC(=O)Nc1nc2ccccc2s1 | 23.5% | 41.7% | 61.6% | 62.5% | 1.29% (active) | 50.6% | -21.8% (active) | 29.9% | 51.4% | 6.65% (active)
O=C(CN1C(=O)c2ccccc2S1(=O)=O)Nc1nc(-c2cc3ccccc3oc2=O)cs1 | 110% | 94.4% | 97.3% | 105% | 105% | 96.4% | 92.2% | 104% | 91.8% | 117%
CCCCCCCCOC(=O)c1c(C)[nH]c(/C=C2\N=C(c3ccc[nH]3)C=C2OC)c1C | 3.19% (active) | 9.15% (active) | 26% | 12.7% | 10.2% | -12.5% (active) | 4.04% (active) | -10.9% (active) | -40.1% (active) | -33.7% (active)

— PubChem BioAssay (NCI)
